PubChem BioAssay AID777 (Sanford-Burnham Center for Chemical Genomics, 2007)
Among all 96,000 compounds or so, about 19,000 (20%) were called active.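 Rule for the calls: active = blocking of liver enzyme CYP2C9 beyond about 50% at 5 µM (limit read from the data); inactive = the rest.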 A selection follows.

biological target: Cytochrome P450 2C9 (Homo sapiens) (UniProt P11712); test: blockers of cytochrome P450 2C9 activity – biochemical, luminescence, ADME assay, primary screen (AID 777); conditions: CYP2C9 Supersomes, luciferin-H conversion, at 5 µM, active compounds read high
Sequence (P11712 whole entry, looked up): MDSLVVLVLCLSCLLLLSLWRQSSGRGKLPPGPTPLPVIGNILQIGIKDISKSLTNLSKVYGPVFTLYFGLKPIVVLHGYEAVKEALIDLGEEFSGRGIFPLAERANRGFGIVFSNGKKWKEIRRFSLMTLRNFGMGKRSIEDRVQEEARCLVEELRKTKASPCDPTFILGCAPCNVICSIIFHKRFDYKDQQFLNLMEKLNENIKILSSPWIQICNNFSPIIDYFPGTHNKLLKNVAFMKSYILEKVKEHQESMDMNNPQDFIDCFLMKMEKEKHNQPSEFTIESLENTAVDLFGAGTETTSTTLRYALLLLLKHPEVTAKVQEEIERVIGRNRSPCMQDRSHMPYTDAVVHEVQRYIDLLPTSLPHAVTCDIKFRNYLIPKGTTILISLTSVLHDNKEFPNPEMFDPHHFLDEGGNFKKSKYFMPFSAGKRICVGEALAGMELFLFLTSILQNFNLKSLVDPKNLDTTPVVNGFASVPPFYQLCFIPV

Row | Compound | inhibition
1 | O=C(Cc1c(O)c2ccccc2[nH]c1=O)NCc1ccccc1 | 9.8% (inactive)
2 | COc1ccccc1N1CCN(C(=O)c2cc(-c3ccc(Br)cc3)on2)CC1 | -12% (inactive)
3 | COc1ccc(OC(C)C(=O)Nc2cccnc2)cc1 (stereo not drawn) | 3.3% (inactive)
4 | Cc1cc(N2CCCC2=O)cc(C)c1S(N)(=O)=O | -21.5% (inactive)
5 | CCOC(=O)c1ccc(-c2ccc(C(=O)Nc3cccnc3)o2)cc1 | 14.6% (inactive)
6 | COc1c(Br)cc2c(C)c(C(=O)N3CCOCC3)oc2c1Br | -33.9% (inactive)
7 | COc1cc(N2CCCC2)c(OC)cc1/C=C(/C#N)c1cccc(Br)c1 | 67.5% (active)
8 | COC(=O)c1c(NC(=O)c2cccs2)sc2c1CCCC2 | 58.4% (active)
9 | Cn1c(=O)n(C)c2cc(S(=O)(=O)N3CCCc4ccccc43)ccc21 | 66.5% (active)
10 | N#Cc1c(NC(=O)CSc2nc3ccccc3c(=O)n2Cc2ccco2)sc2c1CCCC2 | 3.9% (inactive)
11 | COC(=O)c1cn(-c2ccccc2)nc1-c1cccnc1 | 51.7% (active)
12 | Cc1nnc(NC(=O)CSc2nc(C3CCCCC3)nc3ccccc23)s1 | 20.1% (inactive)
13 | CC(=O)c1cnc(SCCN2C(=O)c3ccccc3C2=O)nc1C | 13.5% (inactive)
14 | C=CCN(C(=O)Nc1ccc2oc(C)nc2c1)c1ccccc1 | 22.8% (inactive)
15 | O=C(/C=C/c1ccc(Cl)cc1Cl)NCc1ccco1 | -2.5% (inactive)
16 | COc1ccc2nc(NC3=NCN(CC4CCCO4)CN3)nc(C)c2c1 (stereo not drawn) | 1.3% (inactive)
17 | COc1ccccc1N=C1SC(C)CN1C(=O)C1CCC1 (stereo not drawn) | -6.6% (inactive)
18 | c1ccc(Nc2nc(-c3ccncc3)cs2)nc1 | 92.9% (active)
19 | CCNC(=O)c1c(O)c2cccc3c2n(c1=O)CC3 | 10.3% (inactive)
20 | CCOC(=O)c1oc2ccccc2c1NC(=O)c1cccs1 | 20.2% (inactive)
21 | COC(=O)c1cc(C(=O)CSc2nc(C)cc(C)n2)ccc1O | 6% (inactive)
22 | O=C(c1ccccn1)c1ncc(C(F)(F)F)cc1Cl | 11.2% (inactive)
23 | CCOC(=O)CN(C(=O)CN1CCOCC1)c1ccc(Br)cc1 | 5.6% (inactive)
24 | CCN1CCN(C(c2cccnc2)c2cc(Cl)c3cccnc3c2O)CC1 (stereo not drawn) | 29.8% (inactive)
25 | COc1cccc(N2CCN(C3CC(=O)N(c4ccc(Cl)cc4)C3=O)CC2)c1 (stereo not drawn) | 11.2% (inactive)
26 | Cc1c(-c2ccccc2)cn2c1-c1ccc(C)n1CC2 | -10.8% (inactive)

Row | Compound | inhibition
27 | CCCCNC(=O)CCNC(=O)c1ccc(C(C)(C)C)cc1 | 41.3% (inactive)
28 | O=C(Nc1nsc(-c2ccccc2)n1)c1ccncc1 | 45.7% (inactive)
29 | COc1ccc(CC(=O)Nc2ccc(-c3nnc(-c4ccccc4)o3)cc2)cc1 | 19% (inactive)
30 | CCOC(=O)n1c(SCC(=O)N(CC)CC)nc2ccccc21 | 30.9% (inactive)
31 | O=C(NCCCN1CCCCC1)c1ccc2c(c1)NC(=O)C(N1CCOCC1)S2 (stereo not drawn) | -7.1% (inactive)
32 | Cc1ccc(-c2cnc(NC(=O)CCC(=O)N(C)Cc3ccccc3)n2C)cc1 | 3.3% (inactive)
33 | CCOC(=O)c1c(NC(=O)c2ccc(Br)o2)sc2c1CCCC2 | 10.2% (inactive)
34 | O=C(Nc1cc2c3c(c1)C1CCCC1CN3CC1CCCC21)c1ccc([N+](=O)[O-])cc1 (stereo not drawn) | 96.3% (active)
35 | COc1ccc(C(=O)Nc2c(N)nc(SCC(=O)N3CCC(C)CC3)[nH]c2=O)cc1OC | -5.6% (inactive)
36 | O=C(COc1ccc2oc3c(c2c1)CCCC3)Nc1ccccn1 | 2.1% (inactive)
37 | Cc1cc(C)nc(SC(C)C(=O)N/N=C/c2cccs2)n1 (stereo not drawn) | 41.1% (inactive)
38 | O=C1c2ccncc2C(=O)N1C1CCCCC1 | 12.5% (inactive)
39 | Fc1ccc(-n2c(Cc3ccccc3)nnc2SCc2nc(-c3ccc(Cl)cc3)no2)cc1 | 62.6% (active)
40 | CSC1=N/C(=C\c2ccc3c(c2)OCO3)C(=O)S1 | 1.7% (inactive)
41 | CCOCCOCCC(C(=O)O)P(=O)(c1ccccc1)c1ccccc1 (stereo not drawn) | -7.7% (inactive)
42 | CN(C)/C=C1/Nc2ccccc2C1=O | -8.2% (inactive)
43 | Cc1cc(C)cc(OCc2nnc(SCC(=O)Nc3ccccc3)o2)c1 | -3% (inactive)
44 | CCn1ncc(C2=NOC(C(=O)Nc3ccccc3C(=O)OC)C2)c1C (stereo not drawn) | -34.3% (inactive)
45 | COc1cc(NS(=O)(=O)c2ccc(N/C=C(\C=O)c3nc4cc(Cl)ccc4o3)cc2)nc(OC)n1 | 39.2% (inactive)
46 | COc1ccccc1-c1n[nH]c2c1[C@H](C)CC[C@H]2C(C)C | 36.5% (inactive)
47 | COc1ccc(CCNC(=O)c2ccc3c(c2)NC(=O)C(N2CCOCC2)S3)cc1OC (stereo not drawn) | 50.1% (active)
48 | COC(=O)c1cc(S(=O)(=O)NC2CCN(Cc3ccccc3)CC2)cn1C | -9.6% (inactive)
49 | CCOc1cc(CN2CCN(C(=O)CC(C)C)CC2)ccc1OC | -24.7% (inactive)
50 | O=C(CSc1nc2ccccc2o1)N1c2ccccc2Sc2ccc(Cl)cc21 | 60.9% (active)
51 | O=S1(=O)CCN(Cc2ccccc2Cl)CC1 | 13.3% (inactive)
52 | COc1ccc(NC(=O)c2c(SC)nsc2SC)cc1 | 12.2% (inactive)

Row | Compound | inhibition
53 | CCCNC(=O)Nc1ccccc1C(=O)Nc1ccc(OC)cc1 | 44.3% (inactive)
54 | COc1c(O)cccc1-c1nnn(CCC(=O)OCC(=O)c2ccccc2)n1 | 29% (inactive)
55 | COc1ccc(C(=O)Cn2nnc(-c3ccc(N4CCOCC4)cc3)n2)cc1OC | -6% (inactive)
56 | O=S(=O)(O)c1nc2ccccc2n1Cc1ccc(Cl)cc1 | 43.6% (inactive)
57 | CC(C)(C)n1c(=O)[nH]c2c(c1=O)CCC2 | -7.2% (inactive)
58 | Cc1cc(C=O)c(C)n1-c1ccc(NC2CCCCC2)c([N+](=O)[O-])c1 | 15.9% (inactive)
59 | Cc1ccccc1OCC(=O)NCC(=O)OCC(=O)c1ccc2ccccc2c1 | -61.4% (inactive)
60 | Cc1ccc(NC(=O)Cn2nc(C)c3ccccc3c2=O)c(C)c1 | -59.3% (inactive)
61 | Cc1ccc(CN2C(=O)CCC2C(=O)NCCCN2CCCCC2C)cc1 (stereo not drawn) | 0% (inactive)
62 | Cc1cc(C(=O)COC(=O)CCCN2C(=O)c3ccccc3C2=O)c(C)n1C | -21.1% (inactive)
63 | CCOC(=O)N1CCC(N(CCOC)C(=O)Nc2ccc(C)c(C)c2)CC1 | -10.6% (inactive)
64 | COCCN(CC(=O)Nc1ccccc1C)S(=O)(=O)c1ccc(S(=O)(=O)N2CCCC2)cc1 | 16.5% (inactive)
65 | CCn1nnc(NC(=O)c2c(OC)cccc2OC)n1 | -11.4% (inactive)
66 | Cc1ccnc(SCCn2c(Br)nc3c2c(=O)[nH]c(=O)n3C)n1 | -6.9% (inactive)
67 | CCCc1nc2sc3c(c2c(=O)n1NC(=O)CCCl)CCCC3 | 85% (active)
68 | COc1ccc(C(C#N)Nc2ccc(C)cc2)cc1 (stereo not drawn) | -0.6% (inactive)
69 | CCOC(=O)c1cc2occc2n1CC(=O)NC1CCC(C)CC1 (stereo not drawn) | 22% (inactive)
70 | CCc1ccc2oc(=O)cc(CN3CCCCC3C)c2c1 (stereo not drawn) | 54.9% (active)
71 | O=C(Nc1ccc2c(c1)OCCO2)C(c1ccc(F)cc1)N1CCCCC1 (stereo not drawn) | 67.1% (active)
72 | CCOC(=O)c1c(NC(=S)Nc2ccccc2)sc2c1CCN(C)C2 | 24.5% (inactive)
73 | Cc1[nH]n(-c2ccccc2)c(=O)c1CCOC(=O)c1ccc(C(F)(F)F)cc1 | -11.8% (inactive)
74 | COc1ccc(NC(=O)CN(C)S(=O)(=O)c2ccccc2)cc1OC | 21.2% (inactive)
75 | COC(=O)Cc1cc(=O)n(-c2nc3ccccc3s2)[nH]1 | 18.5% (inactive)
76 | C=CCn1c(C(C)NC(=O)CC)nc2ccccc21 (stereo not drawn) | -3.6% (inactive)
77 | COCCCn1c(Cc2csc(Nc3cccc(Cl)c3)n2)nnc1SCC(=O)OC1CCCCC1 | 44.3% (inactive)
78 | O=C(Cc1ccc2c(c1)CCCC2)Nc1ccccc1Cl | 13.7% (inactive)

Row | Compound | inhibition
79 | O=S(=O)(NC1CCCCC1)c1ccc(F)c2ccccc12 | 53.4% (active)
80 | O=C(Nc1nnc(CCc2ccccc2)s1)C1CCCO1 (stereo not drawn) | 16.3% (inactive)
81 | CCCOc1ccccc1C1CC(=O)Nc2cc3c(cc21)OCO3 (stereo not drawn) | 94.4% (active)
82 | Cc1nc2nc(COc3ccccc3)[nH]n2c(=O)c1Cc1ccccc1 | 17.5% (inactive)
83 | O=C(NCCCN1CCN(C2CCCCC2)CC1)Nc1ccccc1C(F)(F)F | 0.7% (inactive)
84 | CC(C)(C)C(=O)CCN1C(=O)C2(OCCO2)c2ccccc21 | 7.8% (inactive)
85 | CC(C)Oc1ccc(C2NC(=O)NC2=O)cc1 (stereo not drawn) | -28.2% (inactive)
86 | CCOC(=O)c1ccc(N2C(=O)CC(Sc3nc(O)c(CC)c(=O)[nH]3)C2=O)cc1 (stereo not drawn) | 26.2% (inactive)
87 | CCn1c(SCC(=O)c2ccc3ccccc3c2)nnc1-c1cccs1 | 3.9% (inactive)
88 | Cc1ccc(-c2nnc(-c3ccc(NC(=O)c4cccs4)cc3)o2)cc1 | 56.4% (active)
89 | Cn1nnnc1SCc1cc(=O)[nH]c2ccccc12 | 14.5% (inactive)
90 | COc1ccc(OC)c(S(=O)(=O)Nc2ccccc2F)c1 | 57.6% (active)
91 | Cc1ccc(C)c(NC(=O)CSc2nnc(Cc3cccn3C)n2-c2ccc(F)cc2)c1 | 19.9% (inactive)
92 | CC(C)(C)NC(=O)NC(=O)COC(=O)Cn1c(C(F)(F)F)nc2ccccc21 | 43.9% (inactive)
93 | COc1ccc(-c2cc(C(=O)NC(C(=O)O)C(C)C)c(C)o2)cc1OC (stereo not drawn) | 21% (inactive)
94 | CCC1CCCCN1CCNS(=O)(=O)c1ccc2c(c1)CCN2C(C)=O (stereo not drawn) | 15.6% (inactive)
95 | Fc1ccccc1COc1ccccc1CNCc1ccncc1 | 65.9% (active)
96 | C=C(C)Cn1c(N2CCN(CC)CC2)nc2c1c(=O)[nH]c(=O)n2C | -14.5% (inactive)
97 | CCOC(=O)c1ccc(COC(=O)c2cc(=O)[nH]c3ccccc23)o1 | -27.9% (inactive)
98 | COc1ccc(C2CC(c3ccccc3)Nc3ncnn32)cc1 (stereo not drawn) | 23.9% (inactive)
99 | Cc1cc(C(C)(C)C)oc1C(=O)N(CC(=O)NC1CCCC1)Cc1ccc(Cl)cc1 | -11.5% (inactive)
100 | CN1CCN(CC(O)COCc2ccc3c(c2)OCO3)CC1 (stereo not drawn) | -13.3% (inactive)
101 | CCOC(=O)c1cc2c(n(-c3ccc(C)cc3)c1=O)CCCC2=O | 12% (inactive)
102 | O=C1/C(=C/c2cccs2)CCc2ccccc21 | 72.8% (active)
103 | Nc1c(-c2ccc(F)cc2)cnn1C1CCS(=O)(=O)C1 (stereo not drawn) | -14.9% (inactive)
